Records with an inconclusive call do not appear. A call without a number means that no potency is given here. Calls of active or inactive are those of the source. Calls come from the whole dose curve; as a rule, active = well fitted activation curve with a large enough effect; inconclusive = small, poorly fitted or top-dose-only effect; inactive = flat fitted curve, though single readings scatter.
Potency is the fitted concentration of half-maximal effect.

This experiment in a line: qHTS for Inhibitors of Cell Surface uPA Generation: FP59 Counterscreen for Cherry-picked Compounds. Particulars: FP59 anthrax toxin cytotoxicity counterscreen, cells; series mostly up to 115 µM. In general terms: In qHTS, concentration-response curves come from the screen itself.
Take `COc1ccc(C2C(C(=O)c3ccc(C)o3)=C(O)C(=O)N2CC2CCCO2)cc1OC` (configuration not stated): the Potency result was “inactive”.

On to `Cc1cc(C)cc(S(=O)(=O)c2cn(C)c3cc(N4CCN(C)CC4)c(F)cc3c2=O)c1`, for which the Potency entry is “inactive”.

Regarding `Cc1ccc(C(=O)NNC(=O)CNc2cccc(Cl)c2)cc1`, the Potency result was “inactive”.

Turning to `CCc1nnc(NC(=O)CSc2nnnn2-c2cccc(C(C)=O)c2)s1`, the Potency entry was “inactive”.

`COc1ccc(OC)c(S(=O)(=O)N2CCC(NC(=O)c3ccccc3)CC2)c1`: the Potency entry was “inactive”.

Consider `COc1ccc(-c2cc3nc(C)cc(-c4ccc(OC)cc4)n3n2)cc1`, for which the Potency entry was “inactive”.

Regarding `Cc1ccc(N2C(=O)CC(N3CCN/C3=C3\CC/C(=C\c4ccccc4)C3=O)C2=O)cc1` (configuration not stated), the Potency result was “inactive”.

`CC1CCCC(NC(=O)CNC(=S)N(Cc2ccccc2)Cc2cccs2)C1C` (configuration not stated): the Potency result is “inactive”.

On to `S=C(Nc1ccccc1Cl)N1CCCC(c2ccccc2)=N1`, for which the Potency is 23.3 µM (active).

Regarding `COc1cccc(NC(=O)CSc2nc3ncc(Br)cc3[nH]2)c1`, the Potency entry is “inactive”.

For `O=C1C=C(NNC(=O)c2ccncc2)CC(c2ccccc2)C1` (configuration not stated), the Potency entry is “inactive”.

`COc1ccc(NS(=O)(=O)c2cc(NS(=O)(=O)c3cc(C(=O)O)ccc3OC)ccc2C)cc1`: the Potency entry is “inactive”.

Turning to `Cc1ccccc1N1C(=O)C(Cc2ccc(F)cc2)S/C1=C(\C#N)C(N)=O` (configuration not stated), the Potency entry was “inactive”.

On to `COc1ccccc1C(=O)NCc1ccccc1`, for which the Potency entry is “inactive”.

As to `Cc1nn(C)c(C)c1S(=O)(=O)N1CCC(C(=O)NC2CCCCCC2)CC1`, the Potency entry was “inactive”.

Regarding `Cc1ccc2cccc(OCCCOc3ccccc3CO)c2n1`, the Potency result was “inactive”.

With `O=C(Nc1cccc(-c2nn[nH]n2)c1)c1ccc(Cl)s1`, the Potency entry was “inactive”.

`COc1cc(/C=N/NC(=O)c2cc(-c3ccco3)nc3ccccc23)cc(OC)c1O`: the Potency entry is “inactive”.

On to `CC1(C)CC(=O)C([N+](=O)[O-])=C(NCCCC(=O)O)C1`, for which the Potency result was “inactive”.

As for `CN(C)S(=O)(=O)c1ccc(NC(=O)COC(=O)CC2CC3CCC2C3)cc1` (configuration not stated), the Potency result was “inactive”.

Turning to `COc1ccc(OC)c(NC(=O)C2CCCN2C(=O)C2CCC(C)CC2)c1` (configuration not stated), the Potency result was “inactive”.

On to `COCCN(C(=O)CSc1nnc(-c2ccncc2)n1C)c1c(N)n(CC(C)C)c(=O)[nH]c1=O`, for which the Potency entry was “inactive”.

Source of the values: PubChem BioAssay AID720517 (National Center for Advancing Translational Sciences (NCATS), 2013).
